This is an account of results in PubChem BioAssay.

For test [1], the system named is TRPC4 beta (transient receptor potential cation channel C4), mouse. The experiment in a line: TRPC4 cation channel opening, retest – cell-based, Fluo4 calcium, HEK293 TRPC4beta/mu-opioid, duplicates, 10 µM, confirmation (AID 2426;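 active = fluorescence ratio normalized to control raised more than 50% in primary screen plus both repeat runs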). The conditions noted are these: Fluo4 calcium fluorescence, at 10 µM; stronger effect = higher value.
In test [2] the test system is transient receptor potential cation channel C4 beta (TRPC4), mouse. The test is described as follows: TRPC4 cation channel opening, second retest – cell-based, second round, Fluo4, HEK293 TRPC4beta/mu-opioid, 1 µM, confirmation (AID 2461;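 active = primary screen active and over 50% activation in each of two duplicate runs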). The conditions noted are these: Fluo4 calcium fluorescence, at 1 µM; stronger effect = higher value.
In test [3] the test system is TRPC4 (transient receptor potential cation channel C4 beta), mouse. The test is described as follows: potentiation of DAMGO EC20 TRPC4 response – cell-based, second round, Fluo-4, HEK293 TRPC4beta/mu-opioid, 1 µM, confirmation (AID 2554;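 active = primary screen hit whose fluorescence ratio, in both repeats, exceeds the weak agonist control mean by 3 SD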). The conditions noted are these: DAMGO EC20, Fluo-4 calcium flux, at 1 µM; stronger effect = higher value.
Test [4] has as its system TRPC4 beta (transient receptor potential cation channel C4), mouse. The experiment in a line: potentiation of DAMGO EC20 TRPC4 response – cell-based, Fluo-4, HEK293 TRPC4beta/mu-opioid, confirmation (AID 2555;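 active = primary screen hit whose calcium fluorescence ratio, in both repeats, exceeds the weak agonist control mean by 3 SD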). The conditions noted are these: DAMGO EC20, Fluo-4 calcium flux, at 10 µM; stronger effect = higher value. (Calcium flux is commonly read through the fluorescence of an indicator in the cells.)

In test [5] the target is Short transient receptor potential channel 4 (Mus musculus) (UniProt Q9QUQ5). The test is described as follows: blockers of DAMGO-evoked TRPC4 calcium flux – cell-based, Fluo4, HEK293 TRPC4beta/mu-opioid, confirmation (AID 2636;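 active = calcium signal cut by more than 3 SD below the full-agonist control yet still positive, in both repeats and the earlier primary screen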). The conditions noted are these: at 10 µM; stronger effect = higher value.
For test [6] the target is unchanged. The test is described as follows: blockers of DAMGO-evoked TRPC4 calcium flux – cell-based, second round, Fluo4, HEK293 TRPC4beta/mu-opioid, 1 µM, confirmation (AID 2637;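 active = calcium signal ratio cut to more than 3 SD under the fully stimulated control mean yet still positive, in both repeats and the primary screen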;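 as to inhibition: percent of integrated ratio relative to wells lacking test compound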). The conditions noted are these: at 1 µM; stronger effect = higher value.
For test [7] the target is unchanged. The test is described as follows: calcium entry via TRPC4 opening agents – cell-based, HEK293 TRPC4/mu-opioid, Fluo-4 calcium, dose response (AID 434937;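 active = primary screen activator hit with a dose response curve and TRPC4 channel activation at any tested dose; inactive = no activation, no dose response, or not a primary hit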).
The target is the same in test [8]. The experiment in a line: potentiation of DAMGO-evoked TRPC4 calcium signal – cell-based, HEK293 TRPC4/mu-opioid, Fluo-4 calcium, EC20 DAMGO, dose response (AID 434941;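 active = earlier screen potentiator hit that boosts the TRPC4 ion channel at some dose, with a dose response; inactive = no potentiation, no dose response, or not a prior hit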;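 also: calcium entry triggered by an EC20 dose of DAMGO at the co-expressed mu-opioid receptor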).
For test [9], the target named is Short transient receptor potential channel 6 (Mus musculus) (UniProt Q61143). The test is described as follows: TRPC6 blockade by TRPC4 inhibitor hits – cell-based, HEK293, membrane potential dye, duplicate, selectivity assay for TRPC4 inhibitor project, confirmation (AID 434948;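 active = active in primary screen and both duplicates, each dropping signal beyond three positive-control SD with fluorescence still positive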). The conditions noted are these: HEK293 TRPC6, membrane potential dye fluorescence, at 10 µM, stimulated with maximal-effect acetylcholine; stronger effect = higher value.

Test [10] has the same target. The experiment in a line: TRPC6 opening by TRPC4 activator hits – cell-based, HEK293, membrane potential dye, duplicate, selectivity assay for TRPC4 activator project, confirmation (AID 434950;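 active = membrane potential signal rise above negative control mean plus 3 SD in both duplicates, also active in the earlier TRPC4 screen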). The conditions noted are these: HEK293 TRPC6, membrane potential fluorescence, at 10 µM; activation: stronger effect = higher value; outcome: activation.
Test [11] has the same target. The test is described as follows: positive modulators of mouse TRPC6 channel – HEK293 cells, membrane potential dye, duplicate, selectivity assay for TRPC4 potentiator project, confirmation (AID 434952;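 active = compound raising the membrane signal above positive-control mean plus 3 SD in both repeats, and a primary screen hit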). The conditions noted are these: HEK293 TRPC6, membrane potential dye fluorescence, at 10 µM, maximal acetylcholine added after compound; stronger effect = higher value.
The target in test [12] is Short transient receptor potential channel 4 (Mus musculus) (UniProt Q9QUQ5). The experiment in a line: calcium flux activators in TRPC4/5HT1a cells, counter-screen for TRPC4 activator project, cell-based, second counter screen, HEK293 TRPC4/5HT1a, Fluo-4 (AID 434977). The conditions noted are these: Fluo-4 calcium flux, at 10 µM; stronger effect = higher value.
The nature of test [13]: serotonin-gated TRPC4 signal block – cell-based, second counter screen, HEK293 TRPC4/5HT1a, Fluo-4, counter-screen for TRPC4 inhibitor project, confirmation (AID 434978;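 active = primary screen active whose calcium signal fell more than 3 SD beyond the full-serotonin control mean in both duplicate plates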;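 as to outcome: serotonin given first at submaximal then at maximal dose after compound preincubation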). The conditions noted are these: Fluo-4 calcium flux, at 10 µM, serotonin added to trigger calcium flux; stronger effect = higher value. On the technique in general: Counterscreens check selectivity or assay interference.

For test [14], the system named is TRPC4 (mouse), co-expressed with 5HT1a in HEK293. The experiment in a line: enhancement of serotonin-evoked TRPC4 response – cell-based, second counter screen, HEK293 TRPC4/5HT1a, Fluo-4, counter-screen for TRPC4 potentiator project, confirmation (AID 434979;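 active = signal rise over 3 SD above mean of control wells given weak agonist, in both repeats and first screen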). The conditions noted are these: Fluo-4 calcium flux, at 10 µM, serotonin added at its EC20 dose; stronger effect = higher value.

Test [15] in a line: nonspecific calcium rise without TRPC4 – cell-based, HEK293 mu-opioid receptor line, counter-screen for TRPC4 activator project, confirmation (AID 449723;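 active = hit in primary screen, with calcium signal over 5 SD above buffer well mean in both duplicates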;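 also: counter screen cells carry the mu-opioid receptor alone and lack TRPC4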). The conditions noted are these: HEK293 mu-opioid cells, Fluo-4 calcium fluorescence, at 10 µM; stronger effect = higher value.
Test [16] can be described thus: nonspecific potentiation of DAMGO calcium response – cell-based, HEK293 mu-opioid receptor line, counter-screen for TRPC4 allosteric potentiator project, confirmation (AID 449724;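 active = calcium signal rise more than 3 SD above the low-dose agonist control mean, in both duplicate plates and the primary screen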;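 also: HEK293 cells carrying mu-opioid receptor only with no TRPC4 channel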). The conditions noted are these: HEK293 mu-opioid receptor cells, Fluo-4 calcium flux, at 10 µM, compound added before EC20 DAMGO stimulus; stronger effect = higher value.

Molecules are shown by their SMILES. For some of these results: Results with a measured potency or affinity are listed apart. Calls of active or inactive are those of the source.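 The calls were made as follows, unless noted: active = calcium signal rise above buffer-control mean plus 5 SD in both duplicates, and also a hit in the primary screen; inactive = the rest.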

Chain of Short transient receptor potential channel 6 (Mus musculus) (Q61143 whole entry, looked up): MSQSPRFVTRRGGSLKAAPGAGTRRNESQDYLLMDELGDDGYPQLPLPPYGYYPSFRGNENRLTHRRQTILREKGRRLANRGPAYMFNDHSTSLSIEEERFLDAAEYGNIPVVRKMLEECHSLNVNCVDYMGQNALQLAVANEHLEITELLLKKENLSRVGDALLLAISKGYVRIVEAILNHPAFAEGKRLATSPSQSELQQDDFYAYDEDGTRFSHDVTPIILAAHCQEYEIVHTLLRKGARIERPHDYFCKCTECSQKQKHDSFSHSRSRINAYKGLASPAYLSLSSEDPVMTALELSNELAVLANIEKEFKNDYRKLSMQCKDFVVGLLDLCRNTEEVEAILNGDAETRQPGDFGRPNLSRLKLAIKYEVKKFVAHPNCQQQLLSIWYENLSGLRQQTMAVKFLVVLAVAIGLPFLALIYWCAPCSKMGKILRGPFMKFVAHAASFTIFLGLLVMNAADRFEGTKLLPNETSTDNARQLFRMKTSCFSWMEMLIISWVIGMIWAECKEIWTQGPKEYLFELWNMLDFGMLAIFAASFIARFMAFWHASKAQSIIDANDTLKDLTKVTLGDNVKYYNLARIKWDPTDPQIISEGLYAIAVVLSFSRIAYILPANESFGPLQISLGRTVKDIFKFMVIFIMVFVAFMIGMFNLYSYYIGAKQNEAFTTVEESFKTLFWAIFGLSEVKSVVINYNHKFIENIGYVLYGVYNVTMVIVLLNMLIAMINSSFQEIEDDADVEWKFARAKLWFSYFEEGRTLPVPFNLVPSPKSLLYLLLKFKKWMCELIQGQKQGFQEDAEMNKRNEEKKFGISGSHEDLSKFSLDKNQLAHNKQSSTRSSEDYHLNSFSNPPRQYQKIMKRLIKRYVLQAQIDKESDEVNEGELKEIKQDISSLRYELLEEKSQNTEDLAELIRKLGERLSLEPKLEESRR
Chain of Short transient receptor potential channel 4 (Mus musculus) (Q9QUQ5 whole entry, looked up): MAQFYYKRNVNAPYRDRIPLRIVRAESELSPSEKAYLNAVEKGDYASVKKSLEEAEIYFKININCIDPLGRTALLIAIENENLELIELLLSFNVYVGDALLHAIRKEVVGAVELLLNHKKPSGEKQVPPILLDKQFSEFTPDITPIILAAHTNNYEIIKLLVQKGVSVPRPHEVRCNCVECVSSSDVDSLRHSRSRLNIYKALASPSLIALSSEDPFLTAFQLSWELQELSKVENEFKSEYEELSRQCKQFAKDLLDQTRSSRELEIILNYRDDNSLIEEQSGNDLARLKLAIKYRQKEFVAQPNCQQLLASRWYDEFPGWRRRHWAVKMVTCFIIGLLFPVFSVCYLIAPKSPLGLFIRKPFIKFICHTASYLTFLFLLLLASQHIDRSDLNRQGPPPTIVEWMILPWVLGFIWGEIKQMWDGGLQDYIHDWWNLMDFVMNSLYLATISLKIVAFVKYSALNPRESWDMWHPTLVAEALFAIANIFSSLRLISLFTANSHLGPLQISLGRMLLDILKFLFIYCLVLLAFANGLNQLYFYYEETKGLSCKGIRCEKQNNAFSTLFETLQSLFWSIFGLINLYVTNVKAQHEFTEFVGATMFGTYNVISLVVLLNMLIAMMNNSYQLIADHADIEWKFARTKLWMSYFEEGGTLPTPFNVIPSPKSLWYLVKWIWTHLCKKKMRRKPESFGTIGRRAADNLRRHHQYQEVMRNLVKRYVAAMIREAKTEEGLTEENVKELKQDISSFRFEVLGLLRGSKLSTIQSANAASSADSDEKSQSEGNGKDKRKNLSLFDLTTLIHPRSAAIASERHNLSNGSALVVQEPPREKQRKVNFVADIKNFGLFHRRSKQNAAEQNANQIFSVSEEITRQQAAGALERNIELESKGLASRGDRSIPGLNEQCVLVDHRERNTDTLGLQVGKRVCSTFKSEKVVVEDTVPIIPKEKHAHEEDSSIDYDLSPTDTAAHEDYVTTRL

One may read the inhibition as the relative decrease from the control value, in per cent. Regarding `CCn1c2ccccc2c2cc(/C=N/NC(=O)c3cc(O)cc(O)c3)ccc21`, the result in [1], in [2], in test [3], in [4], in [7] and in [8] was inactive. For the same molecule, the molecule was classed as inactive in test [9], in [10], in test [11], in test [12], in [14] and in [15]. Also, in test [16], the outcome was inactive. Further, the inhibition in [5] was 78% (active); in [6] it was 43% (active); in [13], 43% (active).
Consider `NC(=O)c1nsc(C(=O)N(Cc2ccc(F)cc2)C(C(=O)NCC2CCCO2)c2ccc(O)cc2)c1N` (stereo unspecified), for which the result in [1], in test [2], in test [3], in test [4], in test [6] and in test [7] was inactive. The outcome in test [8], in test [9], in test [10], in test [11], in test [12] and in test [14] was inactive. The result in [15] and in test [16] was inactive. In addition, the inhibition was 77% (active) in test [5] and 25.6% (active) in [13].
Take `Cc1ccc(S(=O)(=O)Nc2cccc(C(=O)NCC(c3ccco3)N3CCCCC3)c2)cc1F` (stereo unspecified): the result in test [1], in [2], in test [3], in [4], in test [7] and in test [8] was inactive. Also, the molecule was classed as inactive in test [9], in [10], in test [11], in test [12], in test [13] and in test [14]. The outcome in test [15] and in test [16] was inactive. Further, the inhibition is 100% (active) in [5] and 39% (active) in test [6].
As for `OC1(c2cccs2)CN(c2ccc(Cl)cc2)C2=[N+]1CCCC2` (stereo unspecified), the result in test [1], in test [2], in [3], in [4], in test [6] and in test [7] was inactive. In addition, the result in test [8], in [9], in test [10], in test [11], in test [12] and in test [14] was inactive. Further, the result in test [15] and in test [16] was inactive. In addition, the inhibition was 72% (active) in test [5] and 35.1% (active) in [13].
In the case of `Cc1ncsc1CCOC(=O)C12CC3CC(CC(C3)C1)C2`, the result in [1], in [2], in [3], in test [4], in [6] and in test [7] was inactive. Also, the outcome in [8], in test [9], in test [10], in test [11], in test [12] and in test [14] was inactive. In addition, the outcome in test [15] and in test [16] was inactive. Moreover, the figures for the inhibition in [5] and in [13] were 94% (active) and 17.8% (active), respectively.
As to `Cc1c(CCOC(=O)CC23CC4CC(CC(C4)C2)C3)sc[n+]1Cc1ccccc1`, the result in test [1], in test [2], in test [3], in test [4], in test [6] and in [7] was inactive. Moreover, the outcome in test [8], in [10], in [11], in test [12], in test [14] and in test [15] was inactive. The outcome in test [16] was inactive. Besides, the inhibition in [5] is 96% (active); in test [9], 44.5% (active); in test [13] it was 19.6% (active).
Consider `FC(F)Oc1ccccc1NC(=S)Nc1cccc(Cl)c1Cl`, for which the result in test [1], in test [2], in test [3], in test [4], in test [7] and in test [8] was inactive. Also, the result in test [9], in test [10], in [11], in test [12], in [13] and in test [14] was inactive. Moreover, the result in test [15] and in test [16] was inactive. In addition, the inhibition in test [5] was 77% (active); in test [6] it was 45% (active).
Turning to `CSCCNC(=O)c1ccc(OC2CCN(CCc3ccccc3)CC2)cc1`, the outcome in test [1], in test [2], in [3], in [4], in test [5] and in test [7] was inactive. Besides, the outcome in test [8], in test [9], in test [10], in [11], in [12] and in test [13] was inactive. The result in [14], in test [15] and in test [16] was inactive. For the same molecule, the inhibition in [6] was 65% (active).
For `COc1cc(/C=C2\SC(=S)N(NS(=O)(=O)c3ccc(C)cc3)C2=O)cc(OC)c1OC`, the result in test [1], in test [2], in test [3], in [4], in test [6] and in test [7] was inactive. Moreover, the outcome in test [8], in test [9], in test [10], in [11], in test [12] and in test [14] was inactive. Besides, the outcome in test [15] and in test [16] was inactive. Besides, the inhibition is 95% (active) in test [5] and 34.5% (active) in test [13].
For the molecule `CC(OC(=O)CNC(=O)c1ccccc1F)C(=O)Nc1nc(-c2ccccc2)cs1` (stereo unspecified), the result in test [1], in test [2], in test [3], in test [4], in test [6] and in test [7] was inactive. The outcome in [8], in test [9], in test [10], in test [11], in [12] and in [14] was inactive. The result in test [15] and in [16] was inactive. Besides, the inhibition in test [5] is 78% (active); in [13], 44.3% (active).
As for `O=C(c1ccco1)N1CCN(C/C=C/c2ccccc2)CC1`, the outcome in test [1], in test [2], in [3], in [4], in test [7] and in test [8] was inactive. Also, the molecule was called inactive in test [9], in test [10], in test [11], in [12], in test [13] and in [14]. In addition, the result in test [15] and in [16] was inactive. Besides, the inhibition in [5] is 87% (active); in test [6], 64% (active).
Turning to `Cc1cc(Cl)c2oc(C(=O)N(C)Cc3nccn3C)c(C)c2c1`, the result in [1], in test [2], in test [3], in [4], in test [6] and in test [7] was inactive. Further, the outcome in [8], in test [9], in test [10], in test [11], in test [12] and in test [13] was inactive. The outcome in test [14], in test [15] and in test [16] was inactive. Also, the inhibition in test [5] was 84% (active).
As to `O=C(Nc1ccccc1N1CCN(C(=O)c2ccccc2)CC1)c1ccc(Br)o1`, the outcome in test [1], in test [2], in test [3], in test [4], in test [7] and in test [8] was inactive. Further, the outcome in test [9], in [10], in test [11], in test [12], in [14] and in [15] was inactive. Also, the outcome in test [16] was inactive. Moreover, the inhibition was 82% (active) in test [5], 57% (active) in test [6] and 31.6% (active) in test [13].
In the case of `Nc1cc(=O)nc(SCC(=O)N2CCN(c3ccccc3)CC2)n1-c1ccc(F)cc1`, the result in test [1], in [2], in test [3], in test [4], in test [7] and in [8] was inactive. Moreover, the molecule was classed as inactive in test [9], in [10], in test [11], in [12], in test [14] and in test [15]. The result in test [16] was inactive. Besides, the inhibition in test [5] is 95% (active); in [6], 45% (active); in [13] it was 43.7% (active).
On to `COc1ccc(C(CNc2ccc(C(F)(F)F)cn2)N(C)C)cc1OC` (stereo unspecified), for which the result in [1], in test [2], in test [3], in [4], in [5] and in [7] was inactive. The result in test [8], in test [9], in [10], in [11], in [12] and in [13] was inactive. Besides, the result in test [14], in test [15] and in test [16] was inactive. In addition, the inhibition in test [6] was 69% (active).
For the molecule `CCC1CCCCN1Cc1nc2c(c(=O)n(C)c(=O)n2C)n1Cc1ccccc1` (stereo unspecified), the result in [1], in test [2], in test [3], in [4], in test [6] and in test [7] was inactive. In addition, the result in [8], in test [9], in test [10], in test [11], in test [12] and in [14] was inactive. For the same molecule, the outcome in test [15] and in [16] was inactive. The inhibition in test [5] was 74% (active); in test [13], 38.1% (active).
